A short description of assay [1]: Wnt pathway potentiators raising nuclear beta-catenin – imaging, WNT3A-conditioned medium, mouse C2C12, NPC library, primary screen (AID 1117326; in the data active = nuclear beta-catenin stimulation mostly above about 4.2%, no sharp cut-off; inactive = mostly below about 10%). Conditions: stronger effect = higher value.
A short description of assay [2]: stimulators of insulin release from INS-1E, primary screen, cell-based, 5 mM glucose, NPC library (AID 1117329;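 active = compound raises insulin release from rat beta cells at 5 mM glucose, no numeric limit stated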). The following applies: rat INS-1E insulin secretion, at 10 µM, stronger effect = higher value.
A short description of assay [3]: growth inhibition of GSK3B-pretreated HCT116 cells – cell-based, CellTiter-Glo, 0.2 to 20 µM (AID 1117336;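 active = compounds lowering colon cancer cell viability after pretreatment blocking the GSK3B kinase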). The following applies: HCT116 viability after GSK3B inhibitor, at 20 µM, stronger effect = higher value.
A short description of assay [4]: inhibition of endothelial tube formation, primary screen, imaging, VEGF stimulated, CD31 staining, tube area, NPC library (AID 1117340;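 active = compound that reduces growth-factor-driven endothelial tube area in a mixed cell culture, no cutoff stated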). Conditions: VEGF-stimulated ADSC/ECFC co-culture, at 10 µM, stronger effect = higher value.
Assay [5] in a line: GLP1 release stimulators, primary, NCI-H716, NPC library (AID 1117341;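 active = compound raises GLP1 secretion from the human gut endocrine cells, with no numeric limit stated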). Conditions: NCI-H716 cells, at 10 µM, stronger effect = higher value.
Assay [6] can be described thus: HCT116 colon cancer cell growth inhibition, primary screen, CellTiter-Glo luminescence, NPC library (AID 1117342;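 active = compounds that lower survival of HCT116 colon cancer cells in the luminescence readout, no numeric limit stated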). Conditions: at 20 µM (top of the series). A general note: In ATP-based viability assays light output follows the ATP content of the culture.
A short description of assay [7]: reduced SW480 viability measured with CellTiter-Glo, NPC library, primary (AID 1117343;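 active = compounds that lower viability of the colon cancer cells in the luminescence readout, with no numeric limit stated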). The following applies: CellTiter-Glo luminescence; at 20 µM (top of the series).
A short description of assay [8]: NPC library primary testing for decreased DLD-1 cell viability via CellTiter-Glo (AID 1117346;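 active = compounds that lower survival of DLD-1 colon cancer cells in the luminescence readout, no cutoff given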). The following applies: DLD-1 viability, CellTiter-Glo luminescence; at 20 µM (top of the series).
The target in assay [9] is 6-phosphogluconate dehydrogenase, decarboxylating (Homo sapiens) (UniProt P52209). Briefly: inhibition of human phosphogluconate dehydrogenase – biochemical, recombinant enzyme, NADPH absorbance, primary screen (AID 1159550;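 active = at least 20% inhibition of 6-phosphogluconate dehydrogenase activity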). The following applies: recombinant 6PGD, NADPH absorbance 341 nm; at 10 µM; stronger effect = higher value.
Sequence of 6-phosphogluconate dehydrogenase, decarboxylating (Homo sapiens) (P52209 whole entry, looked up): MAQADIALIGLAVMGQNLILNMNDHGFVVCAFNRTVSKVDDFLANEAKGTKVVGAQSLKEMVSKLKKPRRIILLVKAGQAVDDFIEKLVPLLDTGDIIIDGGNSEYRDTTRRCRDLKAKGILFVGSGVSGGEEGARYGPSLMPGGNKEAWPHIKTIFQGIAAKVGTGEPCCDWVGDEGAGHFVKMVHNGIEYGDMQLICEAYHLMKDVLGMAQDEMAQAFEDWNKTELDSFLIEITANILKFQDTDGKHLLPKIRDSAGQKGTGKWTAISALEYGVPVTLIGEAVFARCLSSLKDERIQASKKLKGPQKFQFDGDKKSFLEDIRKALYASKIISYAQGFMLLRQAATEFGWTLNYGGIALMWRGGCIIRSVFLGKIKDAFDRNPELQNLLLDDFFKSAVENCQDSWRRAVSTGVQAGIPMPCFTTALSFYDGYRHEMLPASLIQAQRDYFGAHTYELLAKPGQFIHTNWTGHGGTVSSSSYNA
Assay [10] can be described thus: EMT-state selective cytotoxicity in co-culture – imaging, PC-3E GFP, TEM4-18 mCherry, primary screen (AID 1345086;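 active = compounds killing one labelled cell type while sparing the other, by normalised counts and ratio limits, not self-fluorescent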;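 for all read-outs here: cells exposed to compound for 72 h before imaging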;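 for red/green cell ratio (normalised): normalised mesenchymal count divided by normalised epithelial count so high means epithelial killing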). The following applies: PC-3E GFP / TEM4-18 mCherry co-culture, imaging cell counts, at 1 µM; for red/green cell ratio (normalised): actives lie on both sides, counts scaled to control wells, 1 = unselective.
Assay [11] can be described thus: viability loss with induced miR-34 in A549 – imaging, A549 dox-inducible miR-34, nuclei and caspase counts, primary screen (AID 1347080;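 active = compounds whose cell count with miR-34 switched on is under 0.7 times the count with it off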). Conditions: A549 miR-34 inducible, Hoechst nuclei count, 48 h.
A short description of assay [12]: MELAS cybrid and Rieske KO viability enhancers – cell-based, MELAS cybrids, Rieske KO mouse fibroblasts, CellTiter-Glo, primary screen (AID 1508586;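 active = mean z-score across replicates of 1.96 or higher in either the MELAS or the Rieske mutant cell line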;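 note: z relative to plate mean and SD of compound and empty wells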). Conditions: low glucose.
Assay [13] concerns the target NAD(+) hydrolase SARM1 (Homo sapiens) (UniProt Q6SZW1). Description: blocking NAD cleavage by SARM1 SAM-TIR – cell lysate, NAD-Glo luminescence (AID 1508614;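 active = compound whose remaining NAD level is above about 45 nM, limit read from the data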;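 note: higher remaining NAD means stronger inhibition of SARM1 NADase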). Conditions: SAM-TIR HEK293T lysate NADase, at 1 µM, stronger effect = higher value.
For a further assay, the system named is F380Y. Briefly: BK channel mutant inhibitors and activators – cell-based, U2OS BacMam, thallium flux, beta subunits, selectivity assay, profiling panel (AID 1259406).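 Note: initial slope of Thallos dye fluorescence rise after thallium is added; log ratio against the mean of 0.3% DMSO vehicle wells on the same plate.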 Conditions: U2OS BacMam BK variants, at 30 µM.
A further assay relates to F380Y/beta1. The assay is described as above. The following applies: U2OS BacMam BK variants, at 30 µM.
The next assay has as its system F380Y/beta2Delta. The description is as above. The following applies: U2OS BacMam BK variants, at 30 µM.
For another assay, the system named is F380Y/beta4. The description is as above. Conditions: U2OS BacMam BK variants, at 30 µM.
In assay [14] the target is Calcium-activated potassium channel subunit alpha-1 (Homo sapiens) + Leucine-rich repeat-containing protein 26 (Homo sapiens) (UniProt Q12791+Q2I0M4). The assay is described as above. The following applies: U2OS BacMam BK variants, F380Y/Slo1WT/gamma1, at 30 µM.
Sequence of Calcium-activated potassium channel subunit alpha-1 (Homo sapiens) + Leucine-rich repeat-containing protein 26 (Homo sapiens) (Q2I0M4 whole entry, looked up, one chain of several): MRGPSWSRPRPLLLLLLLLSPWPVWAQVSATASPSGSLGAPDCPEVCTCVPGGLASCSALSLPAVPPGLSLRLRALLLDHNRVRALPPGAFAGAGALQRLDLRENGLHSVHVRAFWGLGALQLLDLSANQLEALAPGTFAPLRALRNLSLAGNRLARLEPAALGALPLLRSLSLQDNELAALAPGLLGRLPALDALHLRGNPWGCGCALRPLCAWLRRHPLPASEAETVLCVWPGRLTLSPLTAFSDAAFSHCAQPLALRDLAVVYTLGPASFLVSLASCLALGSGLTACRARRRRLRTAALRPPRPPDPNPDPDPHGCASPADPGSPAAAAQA
A further assay has as its system R275C. The description is as above. Conditions: U2OS BacMam BK variants, at 30 µM.
[15] abbreviates: measured here: epithelial PC-3E GFP cell survival.
Where [16] appears, read: measured here: mesenchymal TEM4-18 mCherry cell survival.
[17] abbreviates: stronger effect = lower value, cell number ratio, induced over uninduced.
Where [18] appears, read: measured here: relative caspase fold change +Dox/-Dox.
[19] abbreviates: measured here: total cells with miR-34 induction, stronger effect = lower value.
Where [20] appears, read: measured here: total cells without miR-34 induction.
Setting [21] is: MELAS cybrid survival, CellTiter-Glo 48 h, stronger effect = higher value.
Where [22] appears, read: Rieske KO mouse fibroblast survival, CellTiter-Glo 72 h.

“And” between values parts separate entries of the source, which are not always exact repeats. Identical values can stand only once. The source made the active and inactive calls.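 Rule for the calls, unless noted: active = thallium flux through the channel raised or lowered by more than 3 SD from vehicle-only wells, actives on both sides; inactive = the rest.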

A word on the inhibition: it is the drop in the measured response relative to a control, in per cent.

Sequence of NAD(+) hydrolase SARM1 (Homo sapiens) (Q6SZW1 whole entry, looked up): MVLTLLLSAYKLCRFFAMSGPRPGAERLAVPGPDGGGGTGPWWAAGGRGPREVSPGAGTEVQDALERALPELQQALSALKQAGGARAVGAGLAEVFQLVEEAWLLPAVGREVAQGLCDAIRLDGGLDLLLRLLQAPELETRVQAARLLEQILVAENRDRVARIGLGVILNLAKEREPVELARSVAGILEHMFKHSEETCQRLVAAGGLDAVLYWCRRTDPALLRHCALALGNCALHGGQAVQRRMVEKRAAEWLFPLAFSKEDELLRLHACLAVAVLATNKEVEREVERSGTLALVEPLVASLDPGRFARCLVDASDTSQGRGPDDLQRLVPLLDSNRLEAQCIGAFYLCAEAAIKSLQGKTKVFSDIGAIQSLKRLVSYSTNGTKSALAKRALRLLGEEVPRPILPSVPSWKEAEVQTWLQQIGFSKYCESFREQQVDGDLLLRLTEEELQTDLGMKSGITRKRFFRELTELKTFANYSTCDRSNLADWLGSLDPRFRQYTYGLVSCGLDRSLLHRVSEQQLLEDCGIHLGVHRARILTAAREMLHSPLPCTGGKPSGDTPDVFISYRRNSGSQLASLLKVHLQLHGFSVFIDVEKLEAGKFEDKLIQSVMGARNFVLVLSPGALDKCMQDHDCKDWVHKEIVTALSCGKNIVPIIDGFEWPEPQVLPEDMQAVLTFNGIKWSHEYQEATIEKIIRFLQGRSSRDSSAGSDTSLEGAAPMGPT

Regarding `NS(=O)(=O)c1cc(C2(O)NC(=O)c3ccccc32)ccc1Cl` (stereo not given), the nuclear beta-catenin stimulation in assay [1] (at 10 µM) is 2.1% (inactive); in assay [1] (stimulation, at 2 µM) it was 6.2%. The insulin secretion stimulation in [2] was 0.8% (inactive). Also, the viability decrease in [3] is -12.6% (inactive). Also, the tube area decrease in assay [4] is 2.3% (inactive). Moreover, the GLP1 secretion stimulation in assay [5] was -2% (inactive). For the same compound, the inhibition of viability in assay [6] is -5.17% (inactive). The viability decrease (inhibition) is 16.8% (inactive) in [7] and -4% (inactive) in assay [8]. Also, the inhibition in assay [9] is 7.34% (inactive). Also, in assay [10], the red/green cell ratio (normalised) is 1.08 (inactive). Moreover, the results for the normalised cell number in [10] (setting [15]) and in assay [10] (setting [16]) were 1.2 and 1.3, respectively. In addition, the fold change is 0.98 (inactive) and 0.828 (inactive) and 0.88 (inactive) in assay [11] (setting [17]); 1.92 and 1.71 and 1.64 in assay [11] (setting [18]). The cell count in [11] (setting [19]) was 11100 and 8640 and 10800; in assay [11] (setting [20]) it was 11400 and 10400 and 12300. The z-score in assay [12] (setting [21]) was -0.366 (inactive); in assay [12] (setting [22]) it was -0.339. In assay [13], the remaining NAD was 10 nM (inactive). The log fold change Tl+ flux is -0.0172 (inactive) in the assay with F380Y; -0.0295 (inactive) in the assay with F380Y/beta1; -0.039 (inactive) in the assay on F380Y/beta2Delta; -0.0276 (inactive) in the assay on F380Y/beta4; -0.00177 (inactive) in [14]; -0.0359 (inactive) in the assay with R275C.

For `CN[C@H]1CC[C@@H](c2ccc(Cl)c(Cl)c2)c2ccccc21`, the nuclear beta-catenin stimulation in [1] (at 10 µM) is 6.5% (inactive); in assay [1] (stimulation, at 2 µM) it was -1.4%. Moreover, the insulin secretion stimulation in [2] was 11.8% (inactive). In addition, in assay [3], the viability decrease was 98.7% (active). In addition, the tube area decrease in assay [4] is 67.1% (active). In [5], the GLP1 secretion stimulation is 7.5% (inactive). In addition, the inhibition of viability in [6] was 99.1% (active). For the same compound, the viability decrease (inhibition) in assay [7] was 120% (active); in assay [8], 98% (active). Further, the inhibition in assay [9] was -2.43% (inactive). In addition, the red/green cell ratio (normalised) in assay [10] is 1.12 (inactive). In addition, the normalised cell number in assay [10] (setting [15]) worked out at 0.93; in assay [10] (setting [16]) it was 1.05. In addition, the z-score in assay [12] (setting [21]) was -0.257 (inactive); in [12] (setting [22]), 0.309. For the same compound, the log fold change Tl+ flux in the assay with F380Y was 0.286 (active) and 0.195 (active); with F380Y/beta1 it was 0.844 (active) and 0.685 (active); in the assay with F380Y/beta2Delta, 0.62 (active) and 0.894 (active); with F380Y/beta4 it was 1.13 (active) and 1.04 (active); in [14], 0.123 (active) and 0.169 (active); in the assay on R275C it was -0.288 (active) and -0.259 (active).

Regarding `CCc1nc(N)nc(N)c1-c1ccc(Cl)cc1`, the nuclear beta-catenin stimulation was 72.4% (active) in [1] (at 10 µM) and 69.7% in assay [1] (stimulation, at 2 µM). Further, the insulin secretion stimulation in assay [2] is 1.3% (inactive). In assay [3], the viability decrease is 18.7% (inactive). The tube area decrease in assay [4] is 16.8% (inactive). Moreover, the GLP1 secretion stimulation in assay [5] is -0.3% (inactive). The inhibition of viability in assay [6] was 56.7% (active). Further, the viability decrease (inhibition) in assay [7] was 95.5% (active); in assay [8], 35% (inactive). Moreover, the inhibition in assay [9] was 5.34% (inactive). The red/green cell ratio (normalised) in assay [10] was 0.84 (inactive). Moreover, the normalised cell number in assay [10] (setting [15]) came to 0.9; in [10] (setting [16]), 0.75. Further, the z-score in assay [12] (setting [21]) is -0.337 (inactive) and 1.11 (inactive); in assay [12] (setting [22]) it was 0.731 and -0.178. In [13], the remaining NAD was 10 nM (inactive). The log fold change Tl+ flux with F380Y is 0.0572 (inactive); in the assay with F380Y/beta1 it was -0.116 (inactive); in the assay with F380Y/beta2Delta, 0.0521 (inactive); in the assay on F380Y/beta4, -0.0112 (inactive); in assay [14] it was -0.0172 (inactive); in the assay on R275C it was -0.00785 (inactive).

As to `CO[C@@]1(NC(=O)Cc2cccs2)C(=O)N2C(C(=O)O)=C(COC(N)=O)CS[C@@H]21`, the nuclear beta-catenin stimulation in [1] (at 10 µM) is -1.4% (inactive); in assay [1] (stimulation, at 2 µM), -0.5%. For the same compound, the insulin secretion stimulation in assay [2] is 2.1% (inactive). For the same compound, the viability decrease in [3] was -11.8% (inactive). Also, the tube area decrease in [4] was 26.2% (inactive). In addition, the GLP1 secretion stimulation in [5] is -1.2% (inactive). In addition, in assay [6], the inhibition of viability is 14.8% (inactive). In addition, the values for the viability decrease (inhibition) in assay [7] and in [8] were 8.9% (inactive) and -14.4% (inactive), respectively. Besides, the inhibition in assay [9] is 8.52% (inactive). In addition, in assay [10], the red/green cell ratio (normalised) was 1.1 (inactive). The normalised cell number in assay [10] (setting [15]) stood at 0.99; in assay [10] (setting [16]), 1.09. Also, the fold change in assay [11] (setting [17]) was 1.01 (inactive) and 0.868 (inactive) and 0.891 (inactive); in assay [11] (setting [18]) it was 8.44 and 1.64 and 2.66. The cell count in assay [11] (setting [19]) is 10400 and 9040 and 11300; in [11] (setting [20]) it was 10300 and 10400 and 12700. The values for the z-score in [12] (setting [21]) and in [12] (setting [22]) were 0.626 (inactive) and -0.518, respectively. Besides, the remaining NAD in assay [13] is 10 nM (inactive). Further, the log fold change Tl+ flux is 0.0585 (inactive) in the assay with F380Y; -0.00712 (inactive) in the assay on F380Y/beta1; -0.00432 (inactive) in the assay on F380Y/beta2Delta; -0.02 (inactive) in the assay on F380Y/beta4; -0.0176 (inactive) in assay [14]; 0.0592 (inactive) in the assay with R275C.

The values above are taken from PubChem BioAssay.
